Data: PubChem BioAssay (EPA / NIEHS)
Calls of active or inactive are those of the source. Rule for the calls: active = hit-call score of the fitted dose curve at least 0.9, where 1 is the maximum; inactive = score below 0.9.

How the values were obtained:
[1] = read-out: Thrombomodulin, THBD (gene 7056); assay: BSK_CASM3C_Thrombomodulin: BioMAP Diversity Plus: CASM3C Assay for Thrombomodulin Biomarker Activity (AID 2283051); settings: primary human coronary artery smooth muscle cells; actives raise or lower the signal;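 note: thrombomodulin protein level measured by ELISA 24 h after dosing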
[2] = read-out: Tissue Factor, F3 (gene 2152); assay: BSK_CASM3C_TissueFactor: BioMAP Diversity Plus: CASM3C Assay for Tissue Factor Biomarker Activity (AID 2283052); settings: primary human coronary artery smooth muscle cells; actives raise or lower the signal;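 note: cell surface tissue factor protein level read by ELISA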
[3] = read-out: Interferon-gamma inducible Protein 10 (IP10), CXCL10 (gene 3627); assay: BSK_hDFCGF_IP10: BioMAP Diversity Plus: hDFCGF Assay for Interferon-gamma inducible Protein 10 (IP10) Biomarker Activity (AID 2283053); settings: primary human foreskin fibroblasts; actives raise or lower the signal
Summary of the method: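 ELISA quantification of IP-10 after a 24 h chemical exposure of human dermal foreskin fibroblast primary cultures. Both increases and decreases versus DMSO fitted.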

[4] = read-out: Urokinase-type plasminogen activator receptor (uPAR), PLAUR (gene 5329); assay: BSK_CASM3C_uPAR: BioMAP Diversity Plus: CASM3C Assay for Urokinase-type plasminogen activator receptor (uPAR) Biomarker Activity (AID 2283054); settings: primary human coronary artery smooth muscle cells; actives raise or lower the signal;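 note: cell-surface uPAR protein level quantified by ELISA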
[5] = read-out: Vascular cell adhesion molecule 1 (VCAM1), VCAM1 (gene 7412); assay: BSK_CASM3C_VCAM1: BioMAP Diversity Plus: CASM3C Assay for Vascular cell adhesion molecule 1 (VCAM1) Biomarker Activity (AID 2283055); settings: primary human coronary artery smooth muscle cells; actives raise or lower the signal;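 note: VCAM-1 protein level quantified by ELISA on the cells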
[6] = read-out: Collagen III, COL3A1 (gene 1281); assay: BSK_hDFCGF_CollagenIII: BioMAP Diversity Plus: hDFCGF Assay for Collagen III Biomarker Activity (AID 2283056); settings: primary human foreskin fibroblasts; actives raise or lower the signal
Summary of the method: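 Human foreskin primary fibroblasts were exposed to test chemicals for 24 h, after which collagen III was quantified by ELISA. Activity was fitted bidirectionally against DMSO as negative control and baseline.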

[7] = read-out: Epidermal growth factor receptor (EGFR), EGFR (gene 1956); assay: BSK_hDFCGF_EGFR: BioMAP Diversity Plus: hDFCGF Assay for Epidermal growth factor receptor (EGFR) Biomarker Activity (AID 2283057); settings: primary human foreskin fibroblasts; actives raise or lower the signal
Summary of the method: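 EGFR levels by ELISA in human dermal fibroblast cultures, 24 h post-treatment, fitted bidirectionally versus DMSO. Parallel wells stained with sulforhodamine B to detect overt cytotoxicity.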

[8] = BSK_hDFCGF_Proliferation: Cell Proliferation Assessment in the BioMAP Diversity Plus: hDFCGF Assay (AID 2283059); settings: primary human foreskin fibroblasts;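 note: curves fitted for both rise and fall of signal versus DMSO baseline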
Summary of the method: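 Steps: dose primary human dermal fibroblasts (foreskin); […] fix in 10% TCA; stain with 0.1% SRB; read 560 nm; fit gain or loss of signal against DMSO.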

[9] = read-out: Macrophage colony-stimulating factor (MCSF), CSF1 (gene 1435); assay: BSK_hDFCGF_MCSF: BioMAP Diversity Plus: hDFCGF Assay for Macrophage colony-stimulating factor (MCSF) Biomarker Activity (AID 2283060); settings: primary human foreskin fibroblasts; actives raise or lower the signal
Summary of the method: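 Human foreskin primary fibroblasts were treated with test chemical for 24 h, and M-CSF was then measured by ELISA. Data were fitted bidirectionally against DMSO as the negative control and activity baseline.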

[10] = BSK_hDFCGF_SRB: Viability Assessment in the BioMAP Diversity Plus: hDFCGF Assay (AID 2283061); settings: primary human foreskin fibroblasts;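 note: cells exposed to compound for 24 h before the read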
Summary of the method: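 Human foreskin primary fibroblasts were treated with compound and assessed 24 h after dosing. Total protein was measured by sulforhodamine B staining (0.1% SRB after 10% TCA fixation, 560 nm read) as a cytotoxicity marker, with bidirectional fitting against DMSO baseline.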

[11] = read-out: TIMP metallopeptidase inhibitor 1 (TIMP1), TIMP1 (gene 7076); assay: BSK_hDFCGF_TIMP1: BioMAP Diversity Plus: hDFCGF Assay for TIMP metallopeptidase inhibitor 1 (TIMP1) Biomarker Activity (AID 2283062); settings: primary human foreskin fibroblasts; actives raise or lower the signal
Summary of the method: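 Primary human foreskin fibroblasts in the hDFCGF system were dosed with compound for 24 h, then TIMP-1 was measured by ELISA. Activity was fitted bidirectionally relative to DMSO control; parallel SRB staining assessed cytotoxicity.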

[12] = read-out: Monokine induced gamma interferon (MIG), CXCL9 (gene 4283); assay: BSK_hDFCGF_MIG: BioMAP Diversity Plus: hDFCGF Assay for Monokine induced gamma interferon (MIG) Biomarker Activity (AID 2283063); settings: primary human foreskin fibroblasts; actives raise or lower the signal
Summary of the method: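 ELISA read-out of MIG from primary human dermal fibroblasts 24 h post-dosing. Gain or loss of signal fitted bidirectionally, DMSO as baseline.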

[13] = read-out: Vascular cell adhesion molecule 1 (VCAM1), VCAM1 (gene 7412); assay: BSK_hDFCGF_VCAM1: BioMAP Diversity Plus: hDFCGF Assay for Vascular cell adhesion molecule 1 (VCAM1) Biomarker Activity (AID 2283065); settings: primary human foreskin fibroblasts; actives raise or lower the signal;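 for AC50: VCAM-1 protein level quantified by ELISA after 24 h chemical exposure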
Summary of the method: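 Primary human foreskin fibroblasts (hDFCGF system) were dosed with chemical and VCAM-1 was measured by ELISA 24 h later. Bidirectional curve fitting used DMSO as negative control and activity baseline.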

[14] = read-out: Plasminogen activator inhibitor-1 (PAI1), SERPINE1 (gene 5054); assay: BSK_hDFCGF_PAI1: BioMAP Diversity Plus: hDFCGF Assay for Plasminogen activator inhibitor-1 (PAI1) Biomarker Activity (AID 2283066); settings: primary human foreskin fibroblasts; actives raise or lower the signal
Summary of the method: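 PAI-1 levels in human dermal foreskin fibroblasts were quantified by ELISA 24 h after dosing, with gain or loss analysed against DMSO. Overt cytotoxicity was checked by sulforhodamine B total-protein staining in parallel cultures.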

[15] = read-out: Intercellular Adhesion Molecule 1 (ICAM1), ICAM1 (gene 3383); assay: BSK_KF3CT_ICAM1: BioMAP Diversity Plus: KF3CT Assay for Intercellular Adhesion Molecule 1 (ICAM1) Biomarker Activity (AID 2283067); settings: primary human keratinocytes with fibroblasts; actives raise or lower the signal
Summary of the method: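 Human keratinocyte plus foreskin fibroblast primary co-culture was exposed to chemical for 24 h. ICAM-1 was then quantified by ELISA, and the data were fit bidirectionally against DMSO as the negative control and baseline.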

[16] = read-out: Interferon-gamma inducible Protein 10 (IP10), CXCL10 (gene 3627); assay: BSK_KF3CT_IP10: BioMAP Diversity Plus: KF3CT Assay for Interferon-gamma inducible Protein 10 (IP10) Biomarker Activity (AID 2283068); settings: primary human keratinocytes with fibroblasts; actives raise or lower the signal
Summary of the method: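 KF3CT co-culture (keratinocytes + foreskin fibroblasts), 24 h compound, IP-10 by ELISA; bidirectional fit vs DMSO baseline.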

[17] = BSK_KF3CT_SRB: Viability Assessment in the BioMAP Diversity Plus: KF3CT Assay (AID 2283069); settings: primary human keratinocytes with fibroblasts
Summary of the method: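 Cytotoxicity was gauged by SRB staining (0.1% SRB, 10% TCA fixation, 560 nm) of parallel cultures at 24 h. The cells were primary human skin keratinocytes co-cultured with fibroblasts, and activity was fitted in both directions against DMSO.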

[18] = read-out: Interleukin-1 alpha (IL1a), IL1A (gene 3552); assay: BSK_KF3CT_IL1a: BioMAP Diversity Plus: KF3CT Assay for Interleukin-1 alpha (IL1a) Biomarker Activity (AID 2283070); settings: primary human keratinocytes with fibroblasts; actives raise or lower the signal
Summary of the method: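 IL-1a was detected by ELISA 24 h after chemical treatment of a co-culture of human skin keratinocytes and foreskin fibroblasts. Gain or loss of signal was fitted against the DMSO baseline.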

[19] = read-out: Matrix Metallopeptidase 1 (MMP1), MMP1 (gene 4312); assay: BSK_hDFCGF_MMP1: BioMAP Diversity Plus: hDFCGF Assay for Matrix Metallopeptidase 1 (MMP1) Biomarker Activity (AID 2283064); settings: primary human foreskin fibroblasts; actives raise or lower the signal
Summary of the method: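 MMP1 levels quantified by ELISA 24 h after dosing human dermal fibroblast cultures, with parallel SRB total-protein staining for overt cytotoxicity. Data fitted in both directions against DMSO baseline.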

Measured: AC50

CN(C)C(=O)Nc1ccc(Oc2ccc(Cl)cc2)cc1
active: [14] 0.016 µM
not listed: [19]
inactive: all other assays above

CC(C)(N=C=O)c1cccc(C(C)(C)N=C=O)c1
active: [8] 29.9 µM
not listed: [13] | [19]
inactive: all other assays above

c1ccc(CCc2ccccc2)cc1
inactive: [1] | [7] | [12] | [15]
active: [2] 20 µM | [3] 34.1 µM | [4] 31.9 µM | [5] 37.6 µM | [6] 36.1 µM | [8] 13.8 µM | [9] 30.5 µM | [10] 30.3 µM | [11] 36.6 µM | [13] 30.9 µM | [14] 31.1 µM | [16] 30 µM | [17] 28.5 µM | [18] 25.2 µM

CCCCOC(=O)CCCCCCCC(=O)OCCCC
inactive: all assays above

CCCCCC(C=O)=Cc1ccccc1
inactive: [1] | [3] | [7] | [9] | [11] | [12] | [14]
active: [2] 20 µM | [4] 39.3 µM | [5] 31.2 µM | [6] 31 µM | [8] 31.4 µM | [10] 31.5 µM | [19] 0.146 µM | [15] 33.1 µM | [16] 30.4 µM | [17] 36.5 µM | [18] 20 µM
